# Source: the supplement of paper PMC6522484
# ± gives the standard deviation of the averaged measurements.
# System: DLD1
# Experiment: cell viability (CellTiter-Glo) relative to plate median (fraction of plate median); higher = more viable cells
# Details: 5 µM; treatment time 24 h; reporter: 7TFP
# How it was run: (§1)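 Signals from firefly luciferase or CellTiterGlo readouts were normalised well by well to the plate median using webcellHTS2, additively and with no log transformation. They came from colorectal cancer cell lines stably holding lentiviral TCF/Wnt firefly luciferase reporters (7TFP or TCF4/Wnt), treated with library compounds at a final 5 µM for 24 h. The mean of two independent replicates is given.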
row,SMILES,cell viability
1,CN1CCC(=C2c3ccccc3Sc3ccccc32)CC1,1.004 ± 0.0092
2,NCc1ccc(S(N)(=O)=O)cc1,0.962 ± 0.023
3,C/N=C(/NC#N)NCCSCc1csc(NC(=N)N)n1,1 ± 0.068
4,C[C@@H]1O[C@H]2O[C@@H]3[C@@H](C)OC(c4ccc5c(c4O)C(=O)c4ccc(C[C@@](C)(O)CC(=O)O)c(O)c4C5=O)C[C@H]3O[C@H]2CC1=O (stereo not given in full) [Fridamycin D],1.14 ± 0.099
5,"COc1ccc2c(c1)[C@@]1(C)CCC(=O)C[C@H]1CC2 [5beta-12-METHOXY-4,4-BISNOR-8,11,13-PODOCARPATRIEN-3-ONE]",0.9975 ± 0.0035
6,Cc1cc(O)cc(=O)o1,1.05 ± 0.064
7,CC(=O)OCC(=O)[C@@]1(O)CC[C@H]2[C@@H]3CCC4=CC(=O)C=C[C@]4(C)[C@H]3[C@@H](O)C[C@@]21C,0.992 ± 0.04
8,NC[C@H]1O[C@H](O[C@H]2[C@H](O)[C@@H](O[C@H]3O[C@H](CO)[C@@H](O)[C@H](N)[C@H]3O)[C@H](N)C[C@@H]2N)[C@H](N)[C@@H](O)[C@@H]1O,1.11 ± 0.028
9,CC(CN1c2ccccc2Sc2ccccc21)N(C)C (stereo not given),1.09 ± 0.05
10,CC(C)=CCc1c(O)cc2occ(-c3ccc4c(c3)OCO4)c(=O)c2c1O,1 ± 0.12
11,CO[C@H]1/C=C/O[C@@]2(C)Oc3c(C)c(O)c4c(O)c(c(/C=N/N5CCN(C)CC5)c(O)c4c3C2=O)NC(=O)/C(C)=C\C=C\[C@H](C)[C@H](O)[C@@H](C)[C@@H](O)[C@@H](C)[C@H](OC(C)=O)[C@@H]1C,1.01 ± 0.064
12,c1ccc2c(c1)CN1CCCC1=N2,1.03 ± 0.028
13,CC1(C)CC2C1CC[C@]1(CBr)CCC3C(CC(=O)O)C(=O)O[C@@]32C1 (stereo not given in full) [BROMO-3-HYDROXY-4-(SUCCIN-2-YL)-CARYOLANE gamma-LACTONE],0.95 ± 0.085
14,NC(=O)c1ccc[n+]([C@@H]2O[C@H](COP(=O)([O-])OP(=O)(O)OC[C@H]3O[C@@H](n4cnc5c(N)ncnc54)[C@H](O)[C@@H]3O)[C@@H](O)[C@H]2O)c1,0.955 ± 0.11
15,COc1ccc(C2C(=O)c3ccccc3C2=O)cc1,0.997 ± 0.061
16,N=C1C=CC(=C(c2ccc(N)cc2)c2ccc(N)cc2)C=C1,0.908 ± 0.046
17,CC(C(=O)O)c1ccc2c(c1)[nH]c1ccc(Cl)cc12 (stereo not given),1.02 ± 0.063
18,CO/N=C(\C(=O)N[C@@H]1C(=O)N2C(C(=O)O)=C(COC(C)=O)CS[C@H]12)c1csc(N)n1,1.03 ± 0.035
19,Cc1cc(N)c2ccccc2[n+]1CCCCCCCCCC[n+]1c(C)cc(N)c2ccccc21,0.995 ± 0.092
20,CCOc1ccc(Cc2nccc3cc(OCC)c(OCC)cc23)cc1OCC,0.876 ± 0.016

row,SMILES,cell viability
1,Nc1nccs1,0.985 ± 0.079
2,CCC(C)C(=O)OC1[C@@H]2CC3=C4CC(=O)O[C@@H](c5ccoc5)[C@]4(C)CCC3[C@@](C)(C2=O)[C@@H](CC(=O)OC)C1(C)C (stereo not given in full),1.085 ± 0.0071
3,CC(C)[C@@H]1CC[C@@H](C)C[C@H]1OC(=O)c1ccccc1,1.01 ± 0.025
4,CCCCC(=O)Oc1ccccc1C(=O)O,0.984 ± 0.013
5,NS(=O)(=O)c1cc(C2(O)NC(=O)c3ccccc32)ccc1Cl (stereo not given),1.02 ± 0.067
6,CC1Cc2ccccc2N1NC(=O)c1ccc(Cl)c(S(N)(=O)=O)c1 (stereo not given),1.01 ± 0.069
7,Clc1ccccc1CN1CCc2sccc2C1,0.988 ± 0.013
8,COc1cc(O)cc(OC)c1OC,1.01 ± 0.019
9,C#C[C@]1(OC(C)=O)CC[C@H]2[C@@H]3CCC4=CC(=O)CC[C@@H]4[C@H]3CC[C@@]21C,0.87 ± 0.018
10,CN1CCN(CC/C=C2/c3ccccc3Sc3ccc(S(=O)(=O)N(C)C)cc32)CC1,1.07 ± 0.078
11,COc1cccc2c1C(=O)c1c(O)c3c(c(O)c1C2=O)CC(O)(C(C)O)CC3OC1CC(NC=O)C(O)C(C)O1 (stereo not given) [Baumycin C2],1.02 ± 0.035
12,COc1ccc(-c2cc(=O)c3cc(OC)ccc3o2)cc1,0.967 ± 0.031
13,Oc1c(Cl)cc(Cl)c2cccnc12,0.9925 ± 0.00071
14,COC1=CC(=O)C(C(=O)c2ccccc2)=CC1=O,0.965 ± 0.015
15,CC(=O)OCC(=O)[C@@]1(O)CC[C@H]2[C@@H]3CCC4=CC(=O)CC[C@]4(C)[C@H]3C(=O)C[C@@]21C,1.04 ± 0.021
16,COc1ccc2c3c1O[C@H]1C[C@@H](O)C=C[C@@]31CCN(C)C2,1.04 ± 0.05
17,CCS(=O)(=O)CCn1c([N+](=O)[O-])cnc1C,0.965 ± 0.019
18,CN1CCN(C2=Nc3ccccc3Oc3ccc(Cl)cc32)CC1,0.901 ± 0.22
19,COc1c2c(c(O)c3c4c(c(C)cc13)C1OC3(C(OC)OC)OC1C(O[C@H]1C[C@@H](O)[C@@](O)(C(C)=O)[C@H](C)O1)(O4)C3(O)CO)C(=O)C(O)CC2O[C@H]1C[C@@](C)(O)[C@H](OC(C)=O)[C@H](C)O1 (stereo not given in full) [Trioxacarcin B],1.09 ± 0.29
20,CC[C@H](C)[C@@H]1NC(=O)[C@H](C)NC1=O [Cyclo(alanylisoleucyl)],1.05 ± 0.12

# System: HCT116
# Experiment: as above
# Details: 5 µM; treatment time 24 h; reporter: TCF4/Wnt
# How it was run: as §1
row,SMILES,cell viability
1,CN1CCC(=C2c3ccccc3Sc3ccccc32)CC1,0.913 ± 0.032
2,NCc1ccc(S(N)(=O)=O)cc1,1 ± 0.069
3,C/N=C(/NC#N)NCCSCc1csc(NC(=N)N)n1,0.975 ± 0.078
4,C[C@@H]1O[C@H]2O[C@@H]3[C@@H](C)OC(c4ccc5c(c4O)C(=O)c4ccc(C[C@@](C)(O)CC(=O)O)c(O)c4C5=O)C[C@H]3O[C@H]2CC1=O (stereo not given in full) [Fridamycin D],0.942 ± 0.12
5,"COc1ccc2c(c1)[C@@]1(C)CCC(=O)C[C@H]1CC2 [5beta-12-METHOXY-4,4-BISNOR-8,11,13-PODOCARPATRIEN-3-ONE]",1.07 ± 0.071
6,Cc1cc(O)cc(=O)o1,1.07 ± 0.05
7,CC(=O)OCC(=O)[C@@]1(O)CC[C@H]2[C@@H]3CCC4=CC(=O)C=C[C@]4(C)[C@H]3[C@@H](O)C[C@@]21C,0.864 ± 0.1
8,NC[C@H]1O[C@H](O[C@H]2[C@H](O)[C@@H](O[C@H]3O[C@H](CO)[C@@H](O)[C@H](N)[C@H]3O)[C@H](N)C[C@@H]2N)[C@H](N)[C@@H](O)[C@@H]1O,0.997 ± 0.033
9,CC(CN1c2ccccc2Sc2ccccc21)N(C)C (stereo not given),1.1 ± 0.064
10,CC(C)=CCc1c(O)cc2occ(-c3ccc4c(c3)OCO4)c(=O)c2c1O,1.05 ± 0.071
11,CO[C@H]1/C=C/O[C@@]2(C)Oc3c(C)c(O)c4c(O)c(c(/C=N/N5CCN(C)CC5)c(O)c4c3C2=O)NC(=O)/C(C)=C\C=C\[C@H](C)[C@H](O)[C@@H](C)[C@@H](O)[C@@H](C)[C@H](OC(C)=O)[C@@H]1C,1.07 ± 0.13
12,c1ccc2c(c1)CN1CCCC1=N2,1.09 ± 0.24
13,CC1(C)CC2C1CC[C@]1(CBr)CCC3C(CC(=O)O)C(=O)O[C@@]32C1 (stereo not given in full) [BROMO-3-HYDROXY-4-(SUCCIN-2-YL)-CARYOLANE gamma-LACTONE],1.03 ± 0.079
14,NC(=O)c1ccc[n+]([C@@H]2O[C@H](COP(=O)([O-])OP(=O)(O)OC[C@H]3O[C@@H](n4cnc5c(N)ncnc54)[C@H](O)[C@@H]3O)[C@@H](O)[C@H]2O)c1,0.956 ± 0.09
15,COc1ccc(C2C(=O)c3ccccc3C2=O)cc1,0.984 ± 0.08
16,N=C1C=CC(=C(c2ccc(N)cc2)c2ccc(N)cc2)C=C1,0.873 ± 0.0028
17,CC(C(=O)O)c1ccc2c(c1)[nH]c1ccc(Cl)cc12 (stereo not given),1.03 ± 0.061
18,CO/N=C(\C(=O)N[C@@H]1C(=O)N2C(C(=O)O)=C(COC(C)=O)CS[C@H]12)c1csc(N)n1,1.07
19,Cc1cc(N)c2ccccc2[n+]1CCCCCCCCCC[n+]1c(C)cc(N)c2ccccc21,0.907 ± 0.042
20,CCOc1ccc(Cc2nccc3cc(OCC)c(OCC)cc23)cc1OCC,0.885 ± 0.056

row,SMILES,cell viability
1,Nc1nccs1,1 ± 0.14
2,CCC(C)C(=O)OC1[C@@H]2CC3=C4CC(=O)O[C@@H](c5ccoc5)[C@]4(C)CCC3[C@@](C)(C2=O)[C@@H](CC(=O)OC)C1(C)C (stereo not given in full),1.19 ± 0.092
3,CC(C)[C@@H]1CC[C@@H](C)C[C@H]1OC(=O)c1ccccc1,1.03 ± 0.057
4,CCCCC(=O)Oc1ccccc1C(=O)O,0.98 ± 0.042
5,NS(=O)(=O)c1cc(C2(O)NC(=O)c3ccccc32)ccc1Cl (stereo not given),1.02 ± 0.036
6,CC1Cc2ccccc2N1NC(=O)c1ccc(Cl)c(S(N)(=O)=O)c1 (stereo not given),1.1 ± 0.028
7,Clc1ccccc1CN1CCc2sccc2C1,1.07 ± 0.05
8,COc1cc(O)cc(OC)c1OC,1.01 ± 0.015
9,C#C[C@]1(OC(C)=O)CC[C@H]2[C@@H]3CCC4=CC(=O)CC[C@@H]4[C@H]3CC[C@@]21C,0.964 ± 0.094
10,CN1CCN(CC/C=C2/c3ccccc3Sc3ccc(S(=O)(=O)N(C)C)cc32)CC1,1.16 ± 0.042
11,COc1cccc2c1C(=O)c1c(O)c3c(c(O)c1C2=O)CC(O)(C(C)O)CC3OC1CC(NC=O)C(O)C(C)O1 (stereo not given) [Baumycin C2],1.005 ± 0.0071
12,COc1ccc(-c2cc(=O)c3cc(OC)ccc3o2)cc1,0.964 ± 0.065
13,Oc1c(Cl)cc(Cl)c2cccnc12,1.02 ± 0.081
14,COC1=CC(=O)C(C(=O)c2ccccc2)=CC1=O,0.991 ± 0.028
15,CC(=O)OCC(=O)[C@@]1(O)CC[C@H]2[C@@H]3CCC4=CC(=O)CC[C@]4(C)[C@H]3C(=O)C[C@@]21C,1 ± 0.079
16,COc1ccc2c3c1O[C@H]1C[C@@H](O)C=C[C@@]31CCN(C)C2,1 ± 0.081
17,CCS(=O)(=O)CCn1c([N+](=O)[O-])cnc1C,0.975 ± 0.014
18,CN1CCN(C2=Nc3ccccc3Oc3ccc(Cl)cc32)CC1,0.971 ± 0.055
19,COc1c2c(c(O)c3c4c(c(C)cc13)C1OC3(C(OC)OC)OC1C(O[C@H]1C[C@@H](O)[C@@](O)(C(C)=O)[C@H](C)O1)(O4)C3(O)CO)C(=O)C(O)CC2O[C@H]1C[C@@](C)(O)[C@H](OC(C)=O)[C@H](C)O1 (stereo not given in full) [Trioxacarcin B],1.11 ± 0.014
20,CC[C@H](C)[C@@H]1NC(=O)[C@H](C)NC1=O [Cyclo(alanylisoleucyl)],1.165 ± 0.0071
